An excerpt weighted towards active compounds, which were near 0.35% of everything screened.
PDI inh – PDI (human) enzyme inhibition. P07237. PDI insulin aggregation turbidity, A650, 90 min. inhibition, % at 10 µM. hit rate 0.052% among 350,000. AID 588391;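 active = mean inhibition across replicates of 30% or more, whatever share of single replicates reach that level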
Rtt109 HAT inh – blocks Candida albicans Rtt109/Vps75 acetyltransferase activity; Q5AAJ8; purified Rtt109/Vps75, ThioGlo CoA-SH fluorescence, 4 h; inhibition, % at 34.9 µM; hit rate 0.16% among 330,000; AID 540336;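 active = inhibition of at least 50% in every replicate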
Target sequence (Q5AAJ8 whole entry, looked up): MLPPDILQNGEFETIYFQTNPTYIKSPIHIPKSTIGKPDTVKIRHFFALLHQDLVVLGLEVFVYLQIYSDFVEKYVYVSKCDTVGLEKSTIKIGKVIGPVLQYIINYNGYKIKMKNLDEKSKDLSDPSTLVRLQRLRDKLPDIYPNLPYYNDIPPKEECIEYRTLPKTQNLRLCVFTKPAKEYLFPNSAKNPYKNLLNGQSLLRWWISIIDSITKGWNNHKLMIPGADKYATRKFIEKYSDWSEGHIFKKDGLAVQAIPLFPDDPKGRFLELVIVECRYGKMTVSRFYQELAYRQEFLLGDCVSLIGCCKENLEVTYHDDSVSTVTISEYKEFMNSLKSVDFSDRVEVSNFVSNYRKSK
ERAP1 HTS inh – inhibitors of human ERAP1 aminopeptidase; recombinant ERAP1, Leu-AMC fluorescence, 60 min; inhibition, % at 10.7 µM; hit rate 0.15% among 340,000; AID 652197;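 active = mean replicate inhibition of at least 30%, or all replicates individually reaching that 30% level; inactive = mean below 30% and not every replicate reaching it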;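 also: 0% = neutral control wells and 100% = L-leucinethiol positive control wells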
ERp5 block – inhibitors of human ERp5 | ERp5 insulin aggregation, absorbance 650 nm, 90 min | inhibition, % at 9.99 µM | hit rate 0.05% among 350,000 | Q15084 | AID 651711;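 active = mean replicate inhibition above about 25%, with every replicate also reaching it, limit read from the data, passing the limit was not always enough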
PvdQ acylase – P. aeruginosa PvdQ acylase inhibition | purified PvdQ acylase, fluorescence plate reader | inhibition, % at 10 µM | hit rate 0.063% among 340,000 | AID 488965; in the data active = inhibition above about 30%, passing the limit was not always enough;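 also: 0% = vehicle neutral wells and 100% = reference inhibitor wells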
* = called active by the depositor; . = no result given.

SMILES | PDI inh | Rtt109 HAT inh | ERAP1 HTS inh | ERp5 block | PvdQ acylase
CCOc1ccc(N2C(=O)C(Cl)=C(N3CCOCC3)C2=O)cc1 | 1 | 116* | 0 | -7 | -12
CCc1ccc(NS(=O)(=O)c2ccc(C)c(C(=O)N3CCOCC3)c2)cc1 | 3 | -1 | 83* | 0 | -10
O=C1NC(Cc2ccc(O)cc2)c2nc3ccccc3c(=O)n2-c2ncccc21 (centres undefined) | 43* | . | 1 | 1 | .
O=C(NN=c1c(=O)c2ccccc2c1=O)c1ccccc1 | 1 | 0 | -8 | 33* | -7
Cn1c(CCC(=O)Nc2cc(S(C)(=O)=O)ccc2Cl)nc2cc(S(=O)(=O)N3CCOCC3)ccc21 | 2 | -6 | 63* | -2 | -7
O=C(CCl)Nc1ccccc1Sc1ccc(Cl)cc1 | 50* | 1 | . | . | -8
O=C(NCC[C@@H]1CC[C@H](NS(=O)(=O)c2ccccc2)[C@H](CO)O1)c1ccccc1F | . | . | 6 | 2 | .
C[C@@H]1CN([C@@H](C)CO)S(=O)(=O)c2ccc(C#Cc3cccnc3)cc2O[C@H]1CN(C)C(=O)CN(C)C | . | . | 1 | 54* | .
CCCCCCCCCCOC(=O)Cn1c(COc2ccccc2C)[n+](C)c2ccccc21 | 2 | -4 | 33* | 3 | -2
CC(=O)N(C)C[C@H]1Oc2ncc(C#CC3(O)CCCC3)cc2C(=O)N([C@@H](C)CO)C[C@H]1C | . | . | 2 | -4 | .
CC(C)CCNC(=O)C1CCCN(S(=O)(=O)c2ccc3c(c2)CC(C)N3C(=O)C2CC2)C1 (centres undefined) | -9 | 23 | 3 | 4 | -9
COc1ccc2c3c(n(C)c2c1)[C@@H](CO)N(Cc1ccccc1OC)CC31CN(CC2CC2)C1 | . | . | 0 | -3 | .
O=C(O)c1cc(NN=C2c3ccccc3-c3ccccc32)ccc1Cl | -1 | 43 | 31* | -3 | -5
O=C(C[C@H]1C[C@@H]2c3cc(NC(=O)C4CCC4)ccc3O[C@@H]2[C@H](CO)O1)NCC(F)(F)F | . | . | 0 | 43* | .
CCCCOC(=O)Cn1c(=O)n(CC(=O)OCCCC)c2ccccc21 | -1 | 15 | . | . | -11
O=[N+]([O-])c1ccc2c(c1)-c1ccccc1C2O (centres undefined) | -11 | . | 39* | 2 | .
O=C(C[C@H]1C[C@H]2c3cc(NS(=O)(=O)c4ccc(F)cc4)ccc3O[C@H]2[C@H](CO)O1)NC1CCCCC1 | . | . | 4 | 1 | .
O=C(C[C@@H]1CC[C@@H]2[C@H](COC[C@@H](O)CN2S(=O)(=O)c2ccccc2)O1)NCCN1CCCC1 | . | . | 3 | 43* | .
C[C@H]1CN([C@@H](C)CO)C(=O)c2cc(NC(=O)Cn3cnnn3)ccc2O[C@H]1CN(C)Cc1ccccc1 | . | . | 2 | 3 | .
CN1CCN(C(=O)C[C@@H]2C[C@H]3c4cc(NC(=O)C5CCOCC5)ccc4O[C@H]3[C@@H](CO)O2)CC1 | . | . | -1 | 8 | .
C[C@@H]1O[C@@H](O[C@H]2[C@H](O)[C@@H](O)[C@H](Oc3c(-c4ccc(O)cc4)oc4cc(O)cc(O)c4c3=O)O[C@@H]2CO)[C@H](O)[C@H](O)[C@H]1O | 55* | 6 | 2 | 3 | 7
Cc1ccc(C(=O)NCC(=O)OCC(=O)Nc2cc(C)c(C)cc2[N+](=O)[O-])cc1 | -1 | 7 | -5 | -8 | 1
Cc1nc(CC(C)C)cc(C(=O)N2CCCC(CNS(=O)(=O)c3cccs3)C2)n1 (centres undefined) | 5 | 60* | -3 | 4 | 9
COc1ccc(NC(=O)Nc2ccc3c(c2)CC(=O)N([C@H](C)CO)C[C@@H](C)[C@H](CN(C)S(=O)(=O)c2c(C)noc2C)O3)cc1 | . | . | -1 | -5 | .
COCCNC(=O)C[C@H]1C[C@@H]2c3cc(NC(=O)c4ccc5c(c4)OCO5)ccc3O[C@@H]2[C@H](CO)O1 | . | . | -1 | -1 | .
CNC[C@@H]1Oc2ccc(NS(C)(=O)=O)cc2C(=O)N([C@H](C)CO)C[C@@H]1C | . | . | -6 | 5 | .
C[C@@H]1CN([C@@H](C)CO)C(=O)Cc2cc(NC(=O)Cn3cnnn3)ccc2O[C@H]1CN(C)Cc1ccc2c(c1)OCO2 | . | . | -2 | -4 | .
O=C(NC1CCCCC1)Oc1cc2oc(=O)sc2cc1Br | 2 | 59* | 26 | -2 | -17

Screening data (PubChem BioAssay)
